# Screens from PubChem BioAssay.
# Compounds with a hit are over-represented: about 1% of the library has one in this group of screens.
# RN4220 kill: S. aureus RN4220 growth inhibition; AID 1259311; OD600, 16 h; 330,000 compounds, 0.33% hits; inhibition, % (no concentration beside the values); in the data active means inhibition above about 85%;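 further: plate controls were untreated cells for no effect and reference antibiotic for full effect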
# Sa ugtP lethal: kills S. aureus RN4220 lacking UgtP. growth inhibition, % (concentration not given with the values). 330,000 compounds, 0.54% hits. S. aureus RN4220 ugtP deletion, OD600 growth, 16 h; in the data active means growth inhibition above about 68%;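 further: plate controls were untreated wells for no effect and antibiotic for full effect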
# Mtb hypoxia rep: inhibitors of hypoxia-regulated fluorescent reporter in Mycobacterium tuberculosis; M. tuberculosis hypoxia-regulated fluorescent reporter, fluorescence; fluorescence inhibition, % (concentration not given with the values); 300,000 compounds, 0.1% hits; in the data active means fluorescence inhibition mostly above about 23%, no sharp cut-off; inactive means mostly below about 17%
# PriA SSB inh: K. pneumoniae PriA-SSBct interaction inhibition | AlphaScreen SSBct-PriA binding, biotinylated peptide | 430,000 compounds, 0.6% hits | inhibition, % at 33 µM; in the data active means inhibition mostly above about 37%, no sharp cut-off; inactive means mostly below about 20%;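 further: plate controls were negative control peptide for no effect and reference peptide for full effect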
# Mtb betalactam: beta-lactam sensitization of Mtb H37Rv | M. tuberculosis H37Rv growth with meropenem, percent inhibition | AID 434955 | 330,000 compounds, 0.27% hits | inhibition, % at 25 µM; call rule not given here;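 further: growth measured after seven days incubation then overnight dye step; 0% = bacteria only wells and 100% = bacteria with antibiotic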
# * = called active by the depositor; ? = inconclusive; nt = no result given; + = active, no number; ! = not active in a repeat.
SMILES,RN4220 kill,Sa ugtP lethal,Mtb hypoxia rep,PriA SSB inh,Mtb betalactam
CC(=O)Nc1ccc(NC(=O)CSc2ccc3nnc(-c4ccccn4)n3n2)cc1,1.9,-6.2,9.2,39.3*,-0.1
COc1cnc(-c2ccccn2)[nH]c1=O,4.1,6.5,8.1,144.0*!,51.7
CC(=O)O/C(=C1\CC2C3CC=C4CC(OC(C)=O)CCC4(C)C3CCC2(C)C1=O)C(F)(F)F (stereo not given),99.9*,99.6*,15.9,1.8,nt
O=[N+]([O-])c1ccc(N2CCCCC2)c2ncccc12,8.7,2.9,-0.6,51.4*,-4.7
COc1ccc(-c2nc(CSCC(=O)N3CCC4(CC3)OCCO4)c(C)o2)cc1OC,-3.5,-2.6,-5.1,0.3,?
Cc1ccc(NC(=O)Cn2nc(-c3ccccc3)c3sc(N4CCCC4)nc3c2=O)cc1Cl,nt,nt,nt,14.0,nt
COc1ccc(C(=O)Nc2c(N)nc(SCC(=O)Nc3ccc4c(c3)OCCO4)[nH]c2=O)cc1,nt,nt,nt,-10.0,nt
O=c1cc(-c2ccccn2)nc(-c2ccccn2)[nH]1,nt,nt,nt,152.5*,nt
Cc1cccc(C(=O)Nc2nc(-c3ccccn3)cs2)c1C,nt,nt,nt,73.2*,nt
CCOC(=O)C(C)Sc1ccc2nnc(-c3ccccn3)n2n1 (stereo not given),nt,nt,nt,75.7*,nt
O=C(Nc1nc(-c2ccccc2)cs1)c1ccccc1F,-3.2,-12.6,-1.6,-23.9,-5.5
CCC(=O)NC(c1cccs1)c1cc([N+](=O)[O-])c2cccnc2c1O (stereo not given),95.9*,98.3*,2.7,74.8,4.7
N#Cc1ccccc1S(=O)(=O)N1CCc2oncc2C1,nt,nt,nt,-7.0,nt
CC(=NNC(=S)N1CCCCC1)c1cccc(C)n1,nt,nt,nt,-7.4,nt
CC(=O)Nc1ccc(C(=O)NCCNS(=O)(=O)c2ccc3c(c2)CCCC3)cc1,nt,nt,nt,-11.0,nt
CC[C@H](Oc1ccc(F)cc1)C(=O)Nc1nonc1-c1ccccc1,nt,nt,nt,-16.0,nt
Cc1cccc(C(=O)Nc2c(C(=O)NCc3ccc(C)o3)[nH]c3ccc(C)cc23)c1,nt,nt,nt,-4.0,nt
O=C(C[C@H]1C/C=C/C[C@H](Cc2ccc(F)cc2)C(=O)OC[C@@H]2CCCN2C1=O)N[C@H](CO)Cc1ccccc1,nt,nt,nt,7.1,nt
O=C(Nc1nc(-c2ccc([N+](=O)[O-])cc2)cs1)c1ccccc1Br,nt,nt,nt,-9.0,nt
CC(=O)c1nn(-c2ccc(Cl)cc2)cc1C(=O)c1ccc(C)cc1,-5.8,-1.8,46.6*,-8.2,8.0
CCN(CC)S(=O)(=O)c1ccc(C(=O)N(Cc2cnc3ccccn23)C2CC2)cc1,nt,nt,nt,6.0,nt
Nc1ccc2c(c1)Nc1ccccc1CC2,3.9,2.8,16.5,57.6*,45.6
CCN(CC)CCCNc1nc2cc(OC)c(OC)cc2c2nc(-c3ccccc3)nn12,17.6,-8.5,72.3*,18.4,100.1
Cn1cc(CC(=O)NCC2CCCN2c2ccccc2)c2ccccc21 (stereo not given),nt,nt,nt,39.0*,nt
Cc1cccc(Cc2cnc(N3C(=N)SC(C)C3=O)s2)c1 (stereo not given),89.9*,38.4,8.0,-10.2,90.8
SMILES,RN4220 kill,Sa ugtP lethal,Mtb hypoxia rep,PriA SSB inh,Mtb betalactam
CN(C)c1ccc(S(=O)(=O)N2CCCCC2)cc1NC(=O)CCNC(=O)c1ccccc1Cl,3.7,1.2,23.5*,9.4,nt
CCS(=O)(=O)N1CCC2(CC1)NC(=O)N(CCOc1ccccc1)C2=O,nt,nt,nt,-8.0,nt
CCN(CC)CCN(C(=O)c1ccc2ncsc2c1)c1nc2cc3c(cc2s1)OCO3,5.4,9.5,10.4,18.6,2.9
CS(=O)(=O)c1ccc(N2CCC(Cc3ccccc3)CC2)c([N+](=O)[O-])c1,nt,nt,nt,41.0*,nt
O=C(Nn1cnc2c(cnn2-c2ccc(F)cc2)c1=O)c1cccc(C(F)(F)F)c1,nt,nt,nt,-12.0,nt
COc1cccc(/C=N/NC(=O)CSc2cccc3cccnc23)c1,nt,nt,nt,+,-4.1
COc1cc(C(=O)NN=C(c2ccccc2)c2ccccn2)cc(OC)c1OC,5.0,-11.7,-8.3,-5.3,nt
CN(c1ccc(O)cc1)S(=O)(=O)c1ccc2ccccc2c1,9.0,0.6,3.1,0.4,-1.3
S=C(NCc1ccc(Cl)cc1)Nc1ccc(Cl)cc1Cl,-7.9,-26.5,9.5,-26.4,4.3
CC(=O)OCC1=C(C(=O)O)N2C(=O)C(NC(=O)c3ccc(COc4c(C)cccc4Cl)o3)C2SC1 (stereo not given),95.5*,100.0*,8.9,-11.6,-1.1
COc1ccc(/C=C2\SC(=S)N(CC(=O)Nc3sc4c(c3C(N)=O)CCCC4)C2=O)cc1,nt,nt,nt,8.0,nt
O=C(NCC(c1cccc2ccccc12)N1CCCC1)C(=O)Nc1ccc2c(c1)OCCO2 (stereo not given),nt,nt,nt,48.0*,nt
CC[n+]1ccc(/C=C/c2ccc(N(C)C)cc2)c2ccccc21,92.3*,95.5*,16.9,23.2,nt
